# Test results: PubChem BioAssay (NCI)
# Compounds without any hit were thinned out: in the full panel of roughly 83,000, 20% have a hit.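 Values shown are percent growth following 48 h exposure of cells in 96-well plates to a single concentration of compound; below 10 was considered active.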 Calls of active or inactive are those of the source.
# System: T-47D breast
# Test: NCI-60 one-dose screen, 48 h (100 = growth as untreated, 0 = no growth, -100 = all killed)
# Settings: 10 µM unless noted
row,SMILES,growth
1,COc1ccc(COC(C)=O)cc1,102% (inactive)
2,COC(=O)CCC1=C(CC(=O)OC)C(C)=N/C1=C\c1[nH]c(-c2ccc[nH]2)cc1OC,40.1% (inactive)
3,O=C(/C(=N/O)S(=O)(=O)c1ccccc1)c1cccs1,93.2% (inactive)
4,COc1cc(OC)c2cc(C(=O)O)c(=O)oc2c1,99.4% (inactive)
5,CN(CCOc1ccc(CC2SC(=O)NC2=O)cc1)c1ccccn1 (stereo not drawn),102% (inactive)
6,CCC(C)CC(C)C(=O)c1c(O)ccn(O)c1=O (stereo not drawn),35.5% (inactive)
7,O=C(CSc1nc2c(n1Nc1ccccc1)-c1ccccc1SC2)Nc1nc(-c2ccc(Cl)cc2)cs1,66.8% (inactive)
8,Cc1[nH]n(C(N)=S)c(=O)c1N=Nc1ccc(F)c(Cl)c1,249% (inactive)
9,Clc1cccc(Cc2cn3cc(-c4ccccc4)nc3s2)c1,11.5% (inactive)
10,NC(=O)N/N=C/c1ccc(Br)o1,91.4% (inactive)
11,C[n+]1c2ccccc2c(NC2CCNCC2)c2[nH]c3ccccc3c21,-9.19% (active)
12,[O-]/[N+](=C\C=C\c1ccccc1)c1ccccc1,95.6% (inactive)
13,CCCn1cnc2c1c(=O)n(CCCCC(C)=O)c(=O)n2C,99% (inactive)
14,O=C1/C(=C/c2ccc3cccc(Cl)c3n2)SC(=S)N1CCc1ccc(O)cc1,65.5% (inactive)
15,CN=C(NC)N/N=C(C)\C=N\NC(=NC)NC,109% (inactive)
16,CCN(CC)CCCNCCCNc1cc(OC)cc2cccnc12,64.7% (inactive)
17,COc1cc2c(cc1OCCCOc1ccc(-c3cc4ccccc4c4ccccc34)cc1)N=C[C@@H]1CCCN1C2=O,-66.4% (active)
18,Nc1ccc(C2=NN(c3ccccc3)C(c3ccc(Cl)cc3)C2)cc1 (stereo not drawn),63.8% (inactive)
19,O=C1C[C@@H]2/C(=C(O)\C=C\c3ccccc3)C(=O)C=C[C@@H]2O1,16.7% (inactive)

row,SMILES,growth
1,COc1ccc(-c2cc(C(=O)Nc3nc4cc(C)c(C)cc4s3)nc3cc(-c4ccccc4)nn23)cc1OC,103% (inactive)
2,CCC(=O)Nc1ccccc1C#C/C=C\C#Cc1ccccc1C(F)(F)F,65.4% (inactive)
3,Oc1ccccc1C=Nc1ccccc1N=Cc1ccccc1O.[Cu+2],20.2% (inactive)
4,CCOc1cccc(C2CC(=O)Nc3cc4c(cc32)OCO4)c1 (stereo not drawn),66.9% (inactive)
5,NC(N)=NN=c1c(=O)c2ccccc2c1=O,116% (inactive)
6,O=[N+]([O-])c1ccc(Oc2cccc(C(F)(F)F)c2)c([N+](=O)[O-])c1,48% (inactive)
7,CCCCCCCCCCCCNc1ncnc2[nH]ncc12,62.8% (inactive)
8,Cc1ccc2c(c1)C(=O)/C(=C/c1ncc([N+](=O)[O-])n1C)O2,90.3% (inactive)
9,O=C(/C=C/c1cccnc1)NCCCCC1CCCN(C(=O)c2ccccc2)C1 (stereo not drawn),47.3% (inactive)
10,O=C(/C=C/c1cccnc1)/C=C/c1cccnc1,-2.05% (active)
11,COc1ccc(-n2nnc(C(=O)O)c2-c2cc(OC)c(OC)c(OC)c2)cc1,104% (inactive)
12,COc1cc2c(cc1OCCCCCn1c(-c3ccc(OCc4ccccc4)cc3)nc3cc(N4CCOCC4)ccc31)N=C[C@@H]1CCCN1C2=O,19% (inactive)
13,O=C1C(=O)c2ccc(Br)cc2-c2cc(Br)ccc21,20% (inactive)
14,CCC(C)CC(C)C(=O)c1c(O)ccn(OC)c1=O (stereo not drawn),82.9% (inactive)
15,NNC(=O)NO,98.9% (inactive)
16,COc1ccc(C2CC(c3cccc(Nc4ccnc5cc(Cl)ccc45)c3)=NN2C=O)cc1 (stereo not drawn),43.5% (inactive)
17,C=CC1=C(C(=O)O)N2C(=O)[C@@H](NC(=O)/C(=N\O)c3csc(N)n3)[C@H]2SC1 (stereo in doubt),114% (inactive)
18,CC(=O)Oc1ccc(C2OC(c3ccc4ccccc4c3OC(C)=O)=NN2C(C)=O)c(OC(C)=O)c1 (stereo not drawn),25% (inactive)
19,Cc1ccc(NC(=O)COC(=O)c2ccc(S(=O)(=O)N3CCCCCC3)cc2)cc1,5.22% (active)
